ERG Ets-DNA blk: blocks human ERG Ets domain binding to DNA. P11308. fluorescence polarization, His-ERG Ets domain / labelled DNA. Potency, µM (titrated, usually from 76.9 µM), inactives show at the top dose FP activity, negative = inhibition, actives largely listed as inhibitors. 0.028% of 370,000 active. AID 624246; active = well fitted inhibition curve with a large enough effect in the polarisation, with a control signal flat; inconclusive = small, poorly fitted or top-dose-only effect, or effect the other way, or a change in a side signal; inactive = no such curve, though single readings can be large or run the other way; the % refers to the polarisation;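 also: polarization taken with two DNA probes labelled with fluorescein and Texas red; potency is read from the fitted curve at half-maximal effect; % of control where 0% means no effect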
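His-tagged ERG Ets domain (1 uM in the protein solution; 300mM KCl, 50mM Tris-HCl, 1mM EDTA, 1mM DTT, pH 7.5) received compound, then a probe mix of 5 nM fluorescein-DNA and 100nM Texas-615-DNA. Fluorescence polarization was read for both dyes.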
LDHA inh: LDHA (human) enzyme inhibition. activity change, % (values are at about 110 or 230 µM). 0.15% of 480,000 active. purified LDHA, NADH/diaphorase-resazurin fluorescence; stronger effect = lower value. P00338; in the data active = activity change below about -30%; inconclusive = mostly about -25% to -30%;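 also: plate controls were DMSO wells for no effect and wells without enzyme for full effect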
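Resorufin fluorescence (ex540/em590), read at 0 and 20 min after diaphorase/resazurin addition, reports the NADH left after a 5 min room-temperature reaction of 2 nM human LDH5 with 0.06 mM NADH and 0.2 mM pyruvate.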
A549 viability: A549 cytotoxicity, counter-screen for Nrf2 inhibitors; A549 ARE-Fluc cells, CellTiter-Fluor viability, 18-24 h; Potency, µM (doses to about 46 µM), inactives show top-dose activity change, negative = cytotoxicity, hits mostly inhibitors; 0.16% of 390,000 active; AID 504648; also: potency is read from the fitted curve at half-maximal effect; % is scaled to controls: 0 for no effect and ±100 for the full control effect
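Cytotoxicity counterscreen: CellTiter-Fluor fluorescence was measured in A549 ARE_Fluc cells after 18-24 h of compound exposure in a concentration series. The subsequent BugLite luminescent read reports ARE-luciferase activity.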
12-LOX inh: blocks human arachidonate 12S-lipoxygenase; AID 1671190; purified 12hLO, xylenol orange hydroperoxide absorbance; 1.1% of 580,000 active; Potency, µM (series often up to 108 µM), for inactives: top-dose activity change, negative = inhibition, actives largely listed as inhibitors; also: potency is read from the fitted curve at half-maximal effect; % is scaled to controls: 0 for no effect and ±100 for the full control effect
Target sequence (P18054 whole entry, looked up): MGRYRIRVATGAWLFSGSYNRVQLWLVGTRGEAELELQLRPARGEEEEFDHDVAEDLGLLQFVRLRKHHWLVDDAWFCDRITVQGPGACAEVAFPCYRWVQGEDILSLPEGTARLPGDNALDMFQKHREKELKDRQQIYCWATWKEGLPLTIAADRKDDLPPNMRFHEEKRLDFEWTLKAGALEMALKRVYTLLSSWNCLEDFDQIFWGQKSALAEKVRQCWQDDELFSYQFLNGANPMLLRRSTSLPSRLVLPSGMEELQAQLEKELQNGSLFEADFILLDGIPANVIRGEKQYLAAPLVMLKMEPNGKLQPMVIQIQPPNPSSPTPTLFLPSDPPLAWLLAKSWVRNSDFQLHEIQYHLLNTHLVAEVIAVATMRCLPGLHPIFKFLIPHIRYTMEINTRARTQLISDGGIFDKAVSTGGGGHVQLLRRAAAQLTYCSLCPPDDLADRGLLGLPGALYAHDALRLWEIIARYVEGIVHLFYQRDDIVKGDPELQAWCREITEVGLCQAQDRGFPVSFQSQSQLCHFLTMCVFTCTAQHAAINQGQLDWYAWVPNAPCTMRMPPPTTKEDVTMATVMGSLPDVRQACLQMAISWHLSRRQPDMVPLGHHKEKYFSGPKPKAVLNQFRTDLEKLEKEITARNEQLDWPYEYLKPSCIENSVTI
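Hydroperoxide product was detected by ferrous iron/xylenol orange as the 573 to 405 nm absorbance ratio. Arachidonic acid at 40 uM (final) was turned over for 30 min at room temperature by 150 nM human 12hLO, pH 7.0 Hepes buffer, after 15 min compound preincubation.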
Nrf2 block: inhibitors of Nrf2 signaling; A549 ARE-Fluc reporter, luciferase luminescence, 18-24 h; Potency, µM (highest dose often 46 µM), without a hit: top-dose activity change, negative = inhibition, usual class: inhibitors; 2.1% of 360,000 active; also: potency is read from the fitted curve at half-maximal effect; % is scaled to controls: 0 for no effect and ±100 for the full control effect; nearly all actives have a fitted effect of over 60% in size
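In this cell-based qHTS, ARE-driven firefly luciferase in A549 cells reports Nrf2 activity; the luminescent signal after BugLite lysis is the measured value, with a prior CellTiter-Fluor read for cell health.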
Nrf2 activator: activates Nrf2 signaling; AID 624171; Potency, µM (titrated, usually from 46.1 µM), without a hit: at the top dose activation, most hits filed as activators; AREc32 ARE-luciferase reporter (MCF7-derived line), luminescence, 24 h; 0.31% of 410,000 active; also: potency is read from the fitted curve at half-maximal effect; % of control where 0% means no effect; nearly all actives have a fitted effect of over 65% in size
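Luciferase luminescence (Steady-Glo, 30 min at room temperature) served as the read-out of ARE activation in AREc32 cells treated with compounds for 24 hr at 37 deg C.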
Numbers without * were called inactive; ? = inconclusive; . = no result shown; [ ] = remark or other dose. An excerpt weighted towards active compounds, which were near 2.7% of everything screened. Unless noted, calls follow the shape of the dose curve; as a rule, active = well fitted curve in the direction sought with a large enough effect; inconclusive = small, poorly fitted or top-dose-only effect, or another doubt; inactive = no such curve, though single readings can be large; an effect the other way counts as inactive or inconclusive.

SMILES | ERG Ets-DNA blk | LDHA inh | A549 viability | 12-LOX inh | Nrf2 block | Nrf2 activator
C/C(=N\Nc1ccc(S(=O)(=O)Nc2ccccc2)cc1[N+](=O)[O-])c1ccncc1 | . | . | . | 0.0% | . | .
O=C(c1cccc(F)c1)N1CCN(c2cc(N3CCCCC3)c(F)cc2[N+](=O)[O-])CC1 | -1.3% | -7.5 | ? | -22.3% | 20.6µM* | 0.4%
Cc1cccc(C2CCCN2C(=O)c2cc(-c3ccco3)on2)c1 (configuration not stated) | . | -4.2 | . | -28.1% | . | .
CCOC(=O)CN1C(=O)S/C(=C/c2ccc(N3CCCCC3)o2)C1=O | 15.9% | 1.0 | -1.4% | 7.94µM* | 8.0% | -0.5%
O=C(Nc1cc(Br)ccc1O)c1cnn2c(C(F)F)cc(C3CC3)nc12 | -6.5% | -3.2 | 7.9% | 0.6% | -6.4% | 2.51µM*
Brc1ccc(-c2c[n+]3c(n2-c2ccccc2)SCC3)cc1 | 2.2% | -0.1 | -4.9% | -9.4% | ? | -0.3%
Cc1ccc(NC(=O)CN(C)CC(=O)NC2(C#N)CCCC2)cc1 | . | 4.3 | . | -36.5% | . | .
Cc1ccc(-c2cn(-c3ccccc3)c(=S)[nH]2)cc1C | -10.4% | -7.5 | 18.3% | 35.5µM* | ? | 1.4%
Cc1ccc(S(=O)(=O)N2C[C@@H]3[C@H]4CC[C@H](C4)[C@@H]3[C@@H](C)[C@H]2c2ccco2)cc1 | -17.9% | 1.5 | 15.4% | -38.3% | 20.6µM* | 4.7%
CC(C)c1cccc(-c2csc(C(O)c3ccco3)n2)c1 (configuration not stated) | . | -3.8 | . | 14.1µM* | . | 10.8%[9.22 µM]
COc1nc2ccccc2nc1N1CCC(C(=O)Nc2ccc(C)c(C)c2)CC1 | . | -8.8 | . | 2.1% | . | .
Cc1cccc(N/N=C/c2ccc(Cl)c(Cl)c2)c1 | . | -1.4 | . | 3.98µM* | . | .
CCOC(=O)CC(C)(C)/C(C)=N/Nc1ccc([N+](=O)[O-])cc1[N+](=O)[O-] | -1.5% | 0.3 | ? | -18.2% | 18.4µM* | 5.8%
Cc1ccc2nc(N/N=C\c3ccc([N+](=O)[O-])o3)nc(-c3ccccc3)c2c1 | 1.8% | -1.2 | 23.1µM* | -3.7% | ? | 3.7%
Cc1ccc(C)c(-n2sc3ccc(F)cc3c2=O)c1 | 6.7% | -11.7 | 5.2% | 1.58µM* | -23.2% | 13.5%
COC(=O)c1c(NC(=O)CN2C(=O)NC3(CCCCC3C)C2=O)sc2c1CCC2 (configuration not stated) | 0.6% | -3.7 | -14.0% | 0.0% | 16.4µM* | -0.4%
Cc1nc(NC(=O)c2ccccc2)sc1-c1csc(Nc2ccccc2)n1 | . | 4.9 | . | ? | . | .
CCN(Cc1ccccc1)c1ccc(/C=N/NC(=O)c2cccc(S(=O)(=O)N3CCOCC3)c2)cc1 | -0.3% | -1.1 | -21.7% | 2.3% | 11.6µM* | 2.8%
CCN(CC)c1ccc2nc3c4ccccc4c(=O)cc-3oc2c1 | 124.7% | -1.2 | -11.2% | 5.1% | ? | 0.5%
Cc1nnc(NC(=O)c2cc(-c3cccc(C)c3O)n[nH]2)s1 | . | 9.5 | . | 5.6% | . | .
Cc1ccc(NS(=O)(=O)c2cc3c4c(cccc4c2)C(=O)NC3=O)cc1C | -2.4% | -11.0 | -8.8% | -24.9% | 14.6µM* | 2.2%
CCOC(=O)c1nc2ccccc2nc1NCc1cccc(OC)c1 | . | -7.4 | . | ? | . | .
CC(C)(C)NC(=O)C(c1ccncc1)N(Cc1cccs1)C(=O)Cn1nnc(-c2ccc(F)cc2)n1 (configuration not stated) | 1.4% | 6.7 | -15.1% | 0.0% | 9.2µM* | 0.6%
O=C(COCc1cc(-c2ccc3c(c2)OCO3)on1)Nc1cc(Cl)ccc1O | 5.2% | -2.3 | 13.3% | 2.4% | 8.7% | 13.3%
CC1(C(=O)NS(=O)(=O)c2cccc(F)c2)CCN1C(=O)c1ccccc1CCc1ccccc1 (configuration not stated) | . | -0.3 | . | 7.08µM* | . | 0.1%
SMILES | ERG Ets-DNA blk | LDHA inh | A549 viability | 12-LOX inh | Nrf2 block | Nrf2 activator
CCOC(=O)C1=C(CN(CCOC)Cc2cccs2)NC(=O)NC1c1ccc(Cl)cc1 (configuration not stated) | . | -0.4 | . | -1.9% | . | .
O=C(O)C1COCCO1 (configuration not stated) | . | 1.8 | . | ? | . | .
O=C1OC2(c3ccc(O)cc3Oc3cc(O)ccc32)c2ccccc21 | . | . | . | -11.8%[22.9 µM] | . | .
Cc1noc(C(C)Sc2nc(C3CC3)nc3ccccc23)n1 (configuration not stated) | . | 2.7 | . | ? | . | .
CCOC(=O)Cc1csc(NC(=S)NC(=O)c2ccccc2)n1 | -3.9% | 3.6 | 4.7% | -10.7% | 0.2% | -2.1%
Cc1cccc(NC(=S)N/N=C/c2ccc([N+](=O)[O-])s2)c1 | -5.0% | -1.9 | ? | ? | 11.2µM* | -0.7%
COc1ccccc1-c1ccc(OCCCN2CCC(C(O)(c3ccccc3)c3ccccc3)CC2)cc1 | . | . | . | 39.8µM* | . | .
CC[C@@H](NC(=O)[C@@H](Cc1ccccc1)NC(=O)CC[C@H]1O[C@@H](n2ccc(=O)[nH]c2=O)[C@H](O)[C@@H]1O)c1ccccc1 | . | -5.2 | . | 31.6µM* | . | -0.3%
CCCOC(=O)c1ccc(Nc2nc3ccccc3nc2NS(=O)(=O)c2ccc(OC)cc2)cc1 | . | -5.8 | . | ? | . | .
CN(C)CCNC(C(=O)Nc1cccc(C(F)(F)F)c1)c1ccccc1 (configuration not stated) | -2.6% | -37.3* | -1.8% | -10.4% | 6.1% | -0.6%
COc1ccc(NC(=S)NNc2ccc(S(=O)(=O)Nc3ccccc3C(=O)O)cc2[N+](=O)[O-])cc1 | -6.3% | -4.8 | ? | 7.94µM* | ? | -0.9%
CCCCCCC#Cc1cncc(C(=O)NNC(=O)Nc2cc(Cl)cc(Cl)c2)c1 | -3.0% | -14.8 | -2.7% | 176.8% | -22.2% | 2.9%
Cc1ccc(Oc2coc3cc(O)ccc3c2=O)cc1 | 4.8% | -0.1 | 1.2% | -13.2% | 9.2µM* | -0.6%
Cc1cc(C)n(-c2nc3ccccc3nc2N2CCN(S(=O)(=O)c3ccc(C)c(C)c3)CC2)n1 | . | -30.2* | . | 29.8% | . | .
Cc1ccc2c(C)c(C(=O)N(C)C(C)c3ccon3)oc2c1C (configuration not stated) | 31.6µM* | -4.3 | 7.1% | ? | ? | 4.0%
O=C(N/N=C/c1ccc(OC(=O)c2ccccc2Cl)cc1)c1cc(O)cc(O)c1 | 1.4% | -9.1 | 0.9% | 21.0% | 6.51µM* | -0.4%
Cn1nc(C(=O)Nc2nc3c(s2)CCC3)c2ccccc2c1=O | . | 10.0 | . | ? | . | .
CCCN1C(=O)S/C(=C/c2ccc(N3CCOCC3)o2)C1=O | 23.3% | 24.4 | -10.2% | ? | ? | 19.7%
CSc1ccc(/C=C/c2cc(=O)c3ccccc3[nH]2)cc1 | -2.1% | -4.6 | 2.0% | ? | -15.2% | 4.2%[9.22 µM]
Cn1c(C(=O)Nc2ccc(Cl)cc2)cc2cc(Cl)ccc21 | 5.7% | 1.8 | -1.2% | 17.8µM* | 1.1% | 12.0%
Fc1cccc(F)c1CN1CCN(c2ncccn2)CC1 | 7.0% | 5.3 | 23.2% | -8.8% | . | 1.8%
O=C(CS(=O)c1ccc(C(F)(F)F)cc1[N+](=O)[O-])Oc1ccccc1 (configuration not stated) | -0.8% | 13.4 | -10.2% | ? | ? | ?
Cc1cc(Cl)ccc1OCC(=O)N1CCCN(C(=O)COc2ccc(Cl)cc2C)CC1 | . | -0.8 | ? | ? | ? | 5.2%
Cc1cc(NC(=S)N(Cc2ccc(Br)cc2)Cc2ccc(C(=O)O)cc2)ccc1Cl | 1.1% | -15.7 | -0.9% | 44.7µM* | -33.4% | 3.0%
Fc1ccccc1CSCCNC(=S)Nc1ccccc1 | . | 2.8 | . | 35.5µM* | . | .

Screening data deposited in PubChem by National Center for Advancing Translational Sciences (NCATS).
